Experimental data as given in ChEMBL document CHEMBL3988442, “University of Dundee, Small-Polar-MMV Screening Library” (2021).
About 900 (1.7%) of roughly 53,000 compounds showed an effect of 50% or more. This excerpt belongs to a sample that is enriched for strong results.

test system: Mycobacterium tuberculosis; assay: Cornell - Phenotypic assay to identify agents that inhibit growth of Mycobacterium tuberculosis; format: functional; parameters: scale not given: direction of the effect not stated beside the values; details: 10 mM as filed; unlikely as a test dose

SMILES	Percent Effect [%]
CCCc1cc(=O)[nH]c(SCc2ccccn2)n1	-4.123
CC(=O)N1CCC(c2nc(C)cc(-c3ccccc3C(=O)O)n2)CC1	-42.06
COc1cc(CN2CCN(c3cccc(OC)c3)C(=O)C2)cc(OC)c1	8.627
Cc1cccc(Nc2ccc(C3CCN(Cc4ncc[nH]4)CC3)nc2)n1	12.85
CC(C)(C)c1noc(CN2CCCc3cc(OC(F)(F)F)ccc32)n1	12.22
COCC(=O)N1CCCC(c2cc(C(F)F)n3ncnc3n2)C1.Cl (centres undefined)	-7.323
Cc1cnn(CCCNCc2csc(COc3ccccc3)n2)c1	86.59
O=C(O)c1cc(/C=C/c2ccc3ccccc3c2)ncn1	74.73
CS(=O)(=O)N1CCC(CNc2cc(Cl)ccc2C#N)CC1	-6.261
CC(C)CN1C[C@H]2CCN(C(=O)NC3CCCC3)CC[C@H]2S1(=O)=O	15.88
CCOc1ccnc(N2CCN(C(=O)c3cccnc3)CC2)n1	-18.66
Cc1cnc(-c2nc(O)c3c(n2)CN(C(=O)CC2CCCC2)CC3)cn1	2.725
COc1ccc(OC)c(C2CCN(CC(C)(C)N3CCOCC3)C2)c1 (centres undefined)	-53.82
CNc1cc(-c2ccccc2CN)c2cc[nH]c2n1	23.62
CN(C)S(=O)(=O)N1CC(c2ccnc(Nc3ccccn3)n2)C1	25.46
Cc1cc(C(=O)N2CC[C@@H]3CN(C)S(=O)(=O)[C@@H]3CC2)no1	25.4
Cc1ncc2c(n1)CN(Cc1nc(-c3cccs3)no1)CC2	-6.861
CC(Nc1nc(-c2ccccc2)nc2c1CCNCC2)c1nccs1 (centres undefined)	28.69
CCc1cc(O)n2nc(C3CCN(C(=O)c4ccccn4)CC3)cc2n1	37.19
CC(C)c1cc2c(s1)NC(c1ccccn1)NC2=O (centres undefined)	-1.811
Cl.NC(Cc1nc(-c2ccccc2)no1)c1ccccc1 (centres undefined)	19.6
O=C(CCn1c(=O)oc2ccccc21)NCC(O)c1ccccc1 (centres undefined)	-6.039

SMILES	Percent Effect [%]
NC(=O)C1CN(C(=O)Nc2ccccc2SC2CCCC2)CCO1 (centres undefined)	18.89
COc1cccc(NC(=O)CN2CCN(S(C)(=O)=O)CC2)c1	13.93
COc1ccnc(N2CCN(C(=O)N3CCOCC3)CC2)n1	-8.776
CN(Cc1cc2cc(F)ccc2[nH]1)C(=O)C1CC(=O)N(C(C)(C)C)C1 (centres undefined)	23.39
Cc1nc(N2CCCC2)nc2c1CCN(Cc1ccsc1)CC2.O=C(O)C(F)(F)F	72.79
Cn1ccc2c(-c3cc(N4CCCCC4)ncn3)ccnc21	-7.071
Cc1ccccc1CSc1ncc(Br)c(C(=O)O)n1	12.49
COCCC1COC2(CCN(C(=O)c3ccncc3)CC2)C1.O=C(O)C(F)(F)F (centres undefined)	-13.79
Cc1cc(CNc2cc(Cl)ccc2OCCS(C)(=O)=O)no1	-0.6634
Cc1ccccc1S(=O)(=O)N[C@@H]1CC[C@@H](N2CCNC(=O)C2)[C@@H]1O	54.18
COc1ccc(CNC(C)c2cccc(Cl)c2)c(OC)c1OC (centres undefined)	-6.089
CS(=O)(=O)CCn1ccc(NC(=O)Cc2c[nH]c3ccccc23)n1	31.98
CCCN1CCc2nc(N3CCOCC3)nc(NC(C)C)c2C1	29.26
COc1cccc2c1ccn2CCNC(=O)CC(C)C	-27.68
CN1CC(=O)c2sc(NCCc3ccccc3)nc2C1	-47.63
CSCC[C@H](NC(=O)Cn1ccc2c(Br)cccc21)C(=O)O	5.043
COc1cccc(CCC(=O)Nc2ccn(C)n2)c1OC	-2.109
CC(C)N1CC[C@@](C)(O)[C@H](n2ccc(=O)[nH]c2=O)C1	-3.084
CS(=O)(=O)N1CCCCC1c1ccc(Nc2cnccn2)nc1 (centres undefined)	21.12
c1csc(N2CCN(c3ncnc4sccc34)CC2)n1	8.465
COc1ccc(-n2cc(CCO)cn2)cc1C	105.1
Cn1cc(NC(=O)N2CCC(NS(C)(=O)=O)CC2)ccc1=O	73.41

SMILES	Percent Effect [%]
CC(C)c1cc(C(=O)O)nc2[nH]c(=O)[nH]c(=O)c12	12.95
CN(CCc1nccs1)C(=O)C1(C#N)CCCCC1	25.08
Cc1ccc(C2(CN3CCN(Cc4cncn4C)CC3)CC2)cc1.Cl	-21.08
Cc1cc(C)c2cc(CNCc3ccc(C)o3)c3nn(C)c(=O)n3c2c1	-2.639
Cc1cc(C)nc(N2CCC(c3noc(C)n3)CC2)n1	-1.548
Cc1nccn1-c1ccc(C(=O)NCC(F)(F)F)nn1	18.88
Cc1noc(NC(=O)c2cccc(Br)c2)n1	106.3
COc1ccc(OCc2cc(C(=O)N3CCC(O)CC3)n[nH]2)c(Cl)c1	6.579
CC(C)N1CC2(CCCN(c3ccccn3)C2)CCC1=O (centres undefined)	8.106
COc1cccc(CN2CCCCCC2c2cccs2)c1O (centres undefined)	38.44
Cc1n[nH]/c(=N\C(=O)c2c3c(nc4onc(C)c24)CCC3)s1	20.11
O=C(c1cscn1)N1CC[C@H]2[C@@H]1CCC(=O)N2c1ccccc1	102.6
Cc1noc(C)c1CNC(=O)Nc1ccc(N2CCOC2=O)cc1	-58.42
CCSCc1cccc(NCc2cccnc2)c1	73.99
O=C(Nc1ccccc1OCc1ccccn1)NC1CCOCC1	30.18
Cc1csc(CN(C)c2cc(C)nc3c(C)c(C)nn23)n1	39.72
CC(Cn1cccn1)NCc1csc(-c2ccccc2)n1 (centres undefined)	63.3
CCC(O)Cn1nc(-c2ccc(C(=O)O)cc2)cc1-c1cccc(F)c1 (centres undefined)	-3.821
CC(C)N(C)S(=O)(=O)N(C)Cc1ccc2c(c1)OCO2	-6.095
Cc1c(Cl)cccc1S(=O)(=O)N1CCC2(CC1)OCCS2	53.55
Cn1ccc(C(=O)N2CCCC(c3cc4cccnc4c(O)n3)C2)n1 (centres undefined)	-16.1
O=C(O)C(F)(F)F.O=C(O)C(F)(F)F.O=C1[C@H]2CN(Cc3ccc(F)cc3)C[C@H]2CN1CCN1CCCC1	-24.72

SMILES	Percent Effect [%]
COc1c(CC2CC(CO)=NO2)c(Br)c2c(c1OC)OCO2 (centres undefined)	-3.025
Cc1ncc2c(n1)CN(CC(=O)Nc1c(C)nn(C)c1C)CC2	-7.381
Cc1cc(-c2ccc(=O)n(CCNC(=O)C3CC3)n2)c(C)o1	55.53
CCC1=N[C@@]2(CC[C@@H]3CN(CC4CC4)C[C@@H]32)C(=O)N1CC.O=C(O)C(F)(F)F	7.399
CC(C)c1ccc(NC(=O)Cn2cc(I)cn2)cc1	64.63
CCSCC(C)NCc1nc(-c2cccnc2)no1 (centres undefined)	-14.24
COc1ccc(CN2CC(=O)N(c3ccc(C)cc3)CC2C)cc1O (centres undefined)	5.464
Cn1ncc2c(N3CCN4CCCCC4C3)nc(C3CCCC3)nc21 (centres undefined)	27.57
NC(=O)C1CCCN(Cc2ccc(C(=O)Nc3cnns3)cc2)C1 (centres undefined)	2.81
CCCc1cnc(C)nc1N1CCC(Cn2cc(CN(C)C)nn2)CC1	18.6
O=C(O)C(F)(F)F.O=C1Nc2ccccc2C12CCN(Cc1cccs1)CC2	50.44
CNc1ncc2c(n1)CN(CCc1ccc(C)cc1)C2=O	8.766
COc1ccccc1C(=O)N1CCOC2(CCCN(C(C)=O)C2)C1 (centres undefined)	23.26
CNc1cc(N2CCCC2CNCc2ccc(C)o2)ncn1 (centres undefined)	-46.19
CCNC(=O)c1cc2n(n1)CCCO2	-8.867
COc1c(C)cnc(CN(C)C(=O)Nc2ccc3c(c2)CCO3)c1C	65.58
Cc1nnc([C@@]23CCO[C@@H]2CCN(Cc2ccc4c(c2)OCO4)C3)o1	-5.266
O=C(N[C@H]1CN(c2nc(CO)cs2)C[C@@H]1C1CC1)C1CCCCC1	56.52
OC(CN1CCN(CC2CCCCC2)CC1)c1ccccc1 (centres undefined)	2.655
CN1CCCN(CC(CC(=O)Nc2ccc(Cl)cc2)C(=O)O)CC1 (centres undefined)	27.51
CCN(C(=O)CCc1ccc2[nH]ccc2c1)C1CC(=O)NC1=O (centres undefined)	14.54
COC(=O)c1cc(C(=O)N2CCc3ccc(F)cc3C2C)ccn1 (centres undefined)	5.538

SMILES	Percent Effect [%]
Cc1ccc(CN2CCC3(CCCN3C(=O)C(C)C)CC2)o1	-8.279
CCCSc1nc(O)c(CC)c(=O)n1-c1ccccc1	98.89
CCn1nc(C)c(CNC(=O)c2cn(CC3CCCO3)nn2)c1C (centres undefined)	-30.41
Fc1ccccc1CC1CCN(Cc2cscn2)CC1	30.5
Cc1noc(C(C)Nc2ccc3c(c2)CCC3)n1 (centres undefined)	-0.4193
CNC(=O)C1Cn2ccnc2C2(CCN(C(=O)NC3CCCC3)CC2)O1 (centres undefined)	14.23
Cc1cnc(N2CCOC3(CCCN(C(=O)C(C)C)C3)C2)nc1 (centres undefined)	8.771
COc1ccc(CN(C)[C@@H]2CN(C(=O)c3cccnc3)C[C@H]2O)cc1	29.94
Cn1ncc2c(N3CCS(=O)(=O)CC3)nc(C3CCCC3)nc21	-13.36
CC(=O)c1c(C)nn(CC(=O)Nc2ccc(Br)cc2)c1C	109.5
Cc1nn(C)cc1-c1cc(C(=O)NCC(C)(C)c2ccc(F)cc2)n[nH]1	61.27
O=C(O)C(F)(F)F.c1coc(CN2CCCn3c(nnc3Cn3cccc3)C2)c1	21.05
Cc1nn(C)c2nc(N(Cc3cnn(C)c3)C3CCCCC3)sc12	56.52
Cc1cccc(CN2CCC(Cc3ccccc3F)CC2)n1	56.1
CNc1nc2c(s1)C(c1c(F)cccc1Cl)CC(=O)N2 (centres undefined)	108
Cc1cn2c(n1)CCC(NC(=O)CCCn1cncn1)C2 (centres undefined)	-12.33
CCOC(=O)CC(c1ccc(OC)c(OC)c1)c1c(O)n[nH]c1C (centres undefined)	17.75
CCN(CC)C(=O)c1cc(C2(C)CCN(C(C)=O)CC2)nc(C)n1	3.743
Cc1ccnn1CCC(=O)N1CCCC[C@@]2(C)[C@@H]1CCC(=O)N2C	-72.7
Cc1nn(CC(C)C)c(N(C)C)c1CNCc1cc2ccccc2[nH]1	72.88
COc1ccccc1CN(CCCn1ccnc1)CC1CCOC1.O=C(O)CC(O)(CC(=O)O)C(=O)O (centres undefined)	1.044
